Screens (PubChem)
Rows were chosen to be rich in hits. Some 2.6% of all compounds tested hit in one or more screens of this group.
KOR antag MB: antagonists of human kappa opioid receptor OPRK1, Maybridge library; inhibition, % at 9 µM; 0.4% of 16,000 active; OPRK1 cells, antagonist mode, fluorescence readout; in the data active = inhibition above about 50%
NOTCH agonist: activates NOTCH signaling in reporter cells | NOTCH signaling luciferase reporter cells, luminescence | activation, % at 2.5 µM | 0.4% of 15,000 active | AID 434982; in the data active = activation above about 2.2%
PME-1 Maybridge: inhibitors of human PME-1 in Maybridge library. recombinant PME-1, FP-Rh probe fluorescence polarization. 0.5% of 16,000 active. Q9Y570. inhibition, % at 9 µM; in the data active = inhibition above about 30%
TLR4-MyD88 inh: blocks binding of human TLR4 to MyD88. Cell-based TLR4-MyD88 binding inhibition assay. AID 811. 0.06% of 16,000 active. inhibition, % at 10 µM; in the data active = inhibition above about 45%
Nox1 inhibitor: human Nox1 inhibition. Q9Y5S8. HT29 cells, luminol chemiluminescence ROS. inhibition, % at 6.7 µM. 0.81% of 16,000 active. AID 1792
luminol inh ctr: counter-screen for Nox1 inhibitors: inhibitors of luminol chemiluminescence; HRP/luminol/H2O2 chemiluminescence counterscreen; inhibition, % at 6.7 µM; 0.4% of 16,000 active; AID 1823; note: reference of the scale not given here
Numbers without * were called inactive. Cut-off read from the data, not from the text of the source, unless noted: active = inhibition above about 75%; inactive = the rest.

What do the screens show for `Cc1oc(-c2ccccc2)cc1C(=O)N1CCN(c2ncc(C(F)(F)F)cc2Cl)CC1`?
KOR antag MB: 5.8; NOTCH agonist: 2.3*; PME-1 Maybridge: -2.3; TLR4-MyD88 inh: -9.0; Nox1 inhibitor: 22.5; luminol inh ctr: -5.9

What do the screens show for `Cc1ncc(CSc2nc3ccc(C(F)(F)F)cc3[nH]2)c(CO)c1O`?
KOR antag MB: 1.2; NOTCH agonist: -0.1; PME-1 Maybridge: 6.3; TLR4-MyD88 inh: -5.4; Nox1 inhibitor: 4.2; luminol inh ctr: 87.7*

How did CCOC(=O)c1c(C)nc(C)c(C(=O)OCC)c1-c1ccc(O)c(OC)c1 do in these assays?
KOR antag MB: 17.7; NOTCH agonist: 0.1; PME-1 Maybridge: 8.3; TLR4-MyD88 inh: 6.9; Nox1 inhibitor: 28.1; luminol inh ctr: 18.7

What do the screens show for `CCOC(=O)CCc1ccc2c(c1)NC(c1ccc([N+](=O)[O-])s1)O2` (centres undefined)?
KOR antag MB: 4.1; NOTCH agonist: 0.4; PME-1 Maybridge: 1.4; TLR4-MyD88 inh: -3.1; Nox1 inhibitor: 81.6*; luminol inh ctr: 14.9

Results for O=[N+]([O-])c1ccc(-c2csc(-c3ccncc3)n2)cc1 ?
KOR antag MB: 26.8; NOTCH agonist: -0.2; PME-1 Maybridge: 3.5; TLR4-MyD88 inh: 5.6; Nox1 inhibitor: -27.8; luminol inh ctr: 5.2

What do the screens show for `O=c1c2cc([N+](=O)[O-])ccc2oc2ncccc12`?
KOR antag MB: -9.6; NOTCH agonist: 3.0*; PME-1 Maybridge: 3.4; TLR4-MyD88 inh: 2.4; Nox1 inhibitor: 5.3; luminol inh ctr: -1.7

How did CCOC(=O)CCc1ccc2c(c1)NC(c1cccc([N+](=O)[O-])c1)O2 (centres undefined) do in these assays?
KOR antag MB: -12.8; NOTCH agonist: -0.2; PME-1 Maybridge: -7.4; TLR4-MyD88 inh: -7.7; Nox1 inhibitor: 95.8*; luminol inh ctr: 33.2

What do the screens show for `O=C(Nc1ccccc1NC(=O)c1c(F)cccc1F)c1c(F)cccc1F`?
KOR antag MB: 18.9; NOTCH agonist: 0.0; PME-1 Maybridge: 6.0; TLR4-MyD88 inh: 6.1; Nox1 inhibitor: -0.8; luminol inh ctr: -5.8

Results for COc1ccc(Br)c(-c2nc(-c3cccs3)no2)c1 ?
KOR antag MB: 17.7; NOTCH agonist: -0.2; PME-1 Maybridge: -4.9; TLR4-MyD88 inh: 0.7; Nox1 inhibitor: -9.7; luminol inh ctr: -0.8

How did Cc1noc(C)c1C(=O)N1CCN(c2ncc(C(F)(F)F)cc2Cl)CC1 do in these assays?
KOR antag MB: 10.8; NOTCH agonist: 0.0; PME-1 Maybridge: 2.0; TLR4-MyD88 inh: 3.7; Nox1 inhibitor: -12.9; luminol inh ctr: -3.9

How did COc1ccc(-c2nc(-c3cccc([N+](=O)[O-])c3)cs2)cc1 do in these assays?
KOR antag MB: -13.6; NOTCH agonist: 3.3*; PME-1 Maybridge: -3.3; TLR4-MyD88 inh: -5.7; Nox1 inhibitor: 0.0; luminol inh ctr: 1.9

How did CC(C)(C)CN/C(C#N)=C(\C#N)N=Cc1cccc(Cl)c1 do in these assays?
KOR antag MB: 8.0; NOTCH agonist: 0.5; PME-1 Maybridge: 0.9; TLR4-MyD88 inh: 7.9; Nox1 inhibitor: -32.9; luminol inh ctr: -0.5

What do the screens show for `Oc1c(Cl)c2nc3ccccc3nc2c2ccccc12`?
KOR antag MB: 21.9; NOTCH agonist: 0.4; PME-1 Maybridge: 20.8; TLR4-MyD88 inh: 9.2; Nox1 inhibitor: -18.4; luminol inh ctr: 6.1

Results for O=Cc1c(O)c2ccccc2c2ccccc12 ?
KOR antag MB: 72.4*; NOTCH agonist: -0.1; PME-1 Maybridge: 30.6*; TLR4-MyD88 inh: 0.0; Nox1 inhibitor: -107.3; luminol inh ctr: -4.5

Results for COc1cc(-c2nc(-c3ccccc3)c(-c3ccccc3)[nH]2)ccc1O ?
KOR antag MB: -12.3; NOTCH agonist: -0.5; PME-1 Maybridge: 1.2; TLR4-MyD88 inh: -4.0; Nox1 inhibitor: 101.0*; luminol inh ctr: -15.2

How did Oc1[nH]c(=S)sc1N=Nc1ccc(F)cc1F do in these assays?
KOR antag MB: 2.2; PME-1 Maybridge: 2.1; TLR4-MyD88 inh: -13.0; Nox1 inhibitor: 15.1; luminol inh ctr: -3.2

How did O=C(CSc1c(F)c(F)c(F)c(F)c1F)Nc1ccc(C2SCCS2)cc1 do in these assays?
KOR antag MB: -12.0; NOTCH agonist: -0.4; PME-1 Maybridge: 147.4*; TLR4-MyD88 inh: 3.6; Nox1 inhibitor: -70.6; luminol inh ctr: 4.1

Results for Cc1cc(-c2nc(-c3ccnn3C(=O)Nc3ccc(Cl)cc3Cl)cs2)no1 ?
KOR antag MB: 25.7; NOTCH agonist: -0.1; PME-1 Maybridge: -1.8; TLR4-MyD88 inh: 2.4; Nox1 inhibitor: -47.1; luminol inh ctr: 0.4
